BoNT F protease: BoNT/F light chain protease inhibitors, primary screen, biochemical, flow cytometry, MLPCN library; Botulinum neurotoxin type F light chain protease (Clostridium botulinum); Multiplex microsphere protease cleavage assay; inhibition, % at 10 µM; 360,000 tested, 0.22% active; AID 588497, 2011; in the data active = inhibition above about 35%, passing the limit was not always enough; inconclusive = no clear call, values can overlap the other calls; note: plate controls were buffer without enzyme for full effect and enzyme alone for no effect
BoNT-A LC inh2: BoNT/A light chain protease inhibitors, primary screen, biochemical, flow cytometry, MLPCN library; Botulinum neurotoxin type A light chain protease (Clostridium botulinum A str. ATCC 3502); multiplex microsphere protease substrate cleavage; inhibition, % at 10 µM; 360,000 tested, 0.17% active; AID 588499, 2011; note: plate controls were buffer without enzyme for full effect and enzyme alone for no effect
Anthrax LF prot: Bacillus anthracis LF protease inhibitors, primary screen, biochemical, multiplex microsphere, MLPCN library; Lethal factor (Bacillus anthracis), P15917; multiplex microsphere protease cleavage assay; inhibition, % at 10 µM; 360,000 tested, 0.12% active; note: plate controls were buffer without enzyme for full effect and enzyme alone for no effect
Bead autofluor: compound fluorescence in toxin protease inhibitor counterscreen | compound autofluorescence counterscreen, microsphere flow cytometry; stronger effect = higher value | fluorescence intensity (concentration not given with the values) | 360,000 tested, 3.1% active | AID 624483; in the data active = fluorescence intensity above about 16000; inconclusive = no clear call, values can overlap the other calls
MazF activator: activators of E. coli MazEF toxin-antitoxin RNase, primary screen, biochemical, fluorescence, uHTS; Endoribonuclease toxin MazF (Escherichia coli (strain K12)), P0AE70; FAM/BHQ RNA-DNA oligo cleavage fluorescence, 5 h; activation, % at 20 µM; 350,000 tested, 0.32% active; AID 504720, 2011; in the data active = activation above about 50%
* hit, by the source's call; ? = inconclusive; · = not tested or not shown. In the library only some 3.7% were active in any assay of this set; here they are far more common. Cut-off read from the data, not from the text of the source, unless noted: active = inhibition above about 30%; inconclusive = no clear call, values can overlap the other calls; inactive = below that.

SMILES | BoNT F protease | BoNT-A LC inh2 | Anthrax LF prot | Bead autofluor | MazF activator
O=c1[nH]c2ccsc2c(=O)n1-c1ccc(F)c(Cl)c1 | 10 | ? | -10 | 17764* | -23
O=C(NCc1ccccc1)C1c2ccccc2OCC(=O)N1Cc1ccccc1 (stereo not drawn) | 0 | 0 | -10 | 5128 | ·
CCN(CC)CCOc1nc(C)nc2c1oc1ccccc12 | 11 | -1 | -7 | 4333 | 5
Cc1noc(C)c1C(=O)Nc1ccc(F)cc1 | -5 | 0 | 0 | 2035 | -5
COCc1cccc(-c2csc(C(C)(NC(C)=O)c3ccccc3)n2)c1 (stereo not drawn) | 0 | 0 | -1 | 3664 | ·
O=C(NNS(=O)(=O)c1ccc(Br)cc1)c1ccncc1 | -2 | -2 | -2 | 20766* | 2
Cc1ccc(SCC(=O)OC(C)C(=O)NCc2ccccc2)cc1C (stereo not drawn) | 4 | 5 | 1 | 5439 | 6
CNCCCOc1ccc(C)cc1Br | -3 | ? | -1 | 20475* | -4
CCOC(=O)CN(C(=O)Cn1nnc(-c2ccc(C)cc2)n1)C(CC)C(=O)NC1CCCC1 (stereo not drawn) | 0 | 0 | -6 | 22718* | -3
COCCCNC(=O)c1ccc2c(=O)n(C3CCCC3)c(=S)[nH]c2c1 | 4 | 4 | -3 | 18736* | -8
CCOC(=O)N1CCN(S(=O)(=O)c2c(C)cc(C)cc2C)CC1 | -14 | -1 | 1 | 4601 | 4
O=C(NCSC1=NCCS1)c1ccccc1 | -6 | -4 | 1 | 24719* | 2
COc1ccc(CCN2CC(C(=O)NCc3cccc(F)c3)CCC2=O)cc1 (stereo not drawn) | -4 | 0 | 0 | 3431 | -1
CCOC(=O)c1sc(-c2ccc(OC)cc2)cc1N | 0 | 0 | -6 | 2500 | -2
O=[N+]([O-])c1ccc(Nc2ccccc2O)c2nonc12 | ? | 3 | 6 | 4052 | 232*
CC1(C(=O)NCc2ccccc2)Cc2c(-c3ccc4c(c3)OCO4)ccnc2O1 (stereo not drawn) | -7 | 0 | 2 | 3632 | ·
O=C(CCNS(=O)(=O)c1ccc(Br)cc1)NC1CCC(O)CC1 (stereo not drawn) | 8 | -1 | 1 | ? | 0
Cc1ccc(N=Nc2c(C)[nH]n(C(N)=S)c2=O)cc1C | 0 | 2 | 0 | 2082 | 2
O=C(Nc1ccsc1C(=O)NC1CCCCC1)c1ccccc1 | -2 | ? | -1 | 20407* | 11
O=C1NC(=O)N(Cc2ccccc2Cl)C(=O)/C1=C/N1CCOCC1 | -3 | 0 | -1 | 23148* | -43
O=C(Nc1cccc(-c2nc3ncccc3o2)c1)c1sc2cc(Cl)ccc2c1Cl | 2 | ? | 0 | 22567* | -64
CC(=O)c1cccc(NC(=O)CN(c2ccccc2)S(C)(=O)=O)c1 | -3 | 1 | 1 | 4559 | 4
CCOC(=O)c1nn(-c2ccc(C)cc2)c(=O)cc1OCC(=O)Nc1cccc(C)c1 | 43* | 10 | 0 | 4308 | -6
CC(C)(C)NC(=O)CN(C(=O)CCC(=O)Nc1nccs1)c1ccccc1F | -7 | 0 | -8 | 2917 | 0
COC(=O)c1cc(F)c(-n2cncn2)c(F)c1 | -3 | ? | 2 | 16245* | -2
SMILES | BoNT F protease | BoNT-A LC inh2 | Anthrax LF prot | Bead autofluor | MazF activator
CCn1ncc(C(=O)Nc2cc(C)on2)c1C | -1 | 1 | -6 | 21849* | -3
COc1ccc(C(=O)NCc2ccccc2OC)c(OC)c1 | -3 | ? | -2 | 20943* | 3
CCC(=O)N1CCC1(C)C(=O)Nc1cc(OC)ccc1OC (stereo not drawn) | -27 | -2 | -9 | 4180 | ·
CCOc1ccc(NC(=O)Cn2cc(C(=O)c3ccco3)c3ccccc32)cc1 | 11 | 14 | -14 | 16382* | -2
COc1ccc(OCCOC(=O)c2ccc(-n3cnnn3)cc2)cc1 | 2 | 0 | -1 | 3216 | 6
Cc1ccc(C)c(N2CCN(C(=O)c3ccc4c(c3)c(C)c(C)n4C)CC2)c1 | -3 | -2 | -3 | 5724 | 1
Cc1noc(C)c1C(=O)NC1CCCc2ccccc21 (stereo not drawn) | -5 | -4 | 0 | 21318* | 6
Cc1cccc(N2C(=O)CC(N3CCN(c4cccc(C(F)(F)F)c4)CC3)C2=O)c1 (stereo not drawn) | -2 | ? | 0 | 20300* | -18
N#C/C(=C\c1ccc(-c2ccccc2[N+](=O)[O-])o1)C(N)=O | 0 | -1 | 0 | 5201 | 1
O=C(Nc1ccccc1)c1ccc(N2CCN(c3ccccn3)CC2)c(S(=O)(=O)N2CCOCC2)c1 | -1 | -1 | -2 | 16676* | -8
CCCS(=O)(=O)NC(=O)C1(C)CCCN(C(=O)c2cc(-c3cccs3)oc2C)C1 (stereo not drawn) | 1 | 0 | -5 | 3803 | ·
CCOC(=O)c1sc(N)c(C#N)c1COC(=O)CNC(=O)c1cc(OC)c(OC)c(OC)c1 | -5 | 0 | -5 | 16372* | -148
CCSc1nc2sc3c(c2c(=O)n1-c1ccccc1)CCN(C(C)C)C3 | 46* | 57* | 4 | 6785 | 3
COC(=O)c1cn(C(=O)c2ccc(OC)cc2)c2ccccc12 | 36* | 1 | -8 | 4142 | -2
O=C(c1cccs1)N1C[C@H](O)[C@@H](n2cc(C3CC3)nn2)C[C@@H]1c1ccccc1 | 1 | 0 | -9 | 3830 | -10
CN1CCN(c2ncnc3c2ncn3[C@H]2CN(Cc3ccc4c(c3)OCO4)C[C@@H](CO)O2)CC1 | -2 | 0 | -6 | 2853 | ·
CN(C)Cc1nc2ccccc2c(=O)n1CC#N | -4 | -1 | -1 | 3186 | 2
CCCn1c(SCC(=O)N2CCc3ccccc3C2)nc2c1c(=O)n(C)c(=O)n2C | -1 | -1 | -1 | 23593* | -2
CC(=O)c1ccc(-n2nnnc2SCC(=O)N2CCc3ccccc3C2)cc1 | -4 | -1 | -2 | 2833 | 6
Cc1ccc(C(=O)CSc2nc3ccccc3c(=O)[nH]2)cc1C | 12 | 0 | 0 | 4835 | -4
COc1ccc(/C=C2/SC(c3ccc(C)cc3)=NC2=O)cc1OC | 4 | 1 | -6 | 3035 | -1
CC(=O)c1cccc(OCC(=O)N(Cc2ccco2)c2c(N)n(Cc3ccccc3)c(=O)[nH]c2=O)c1 | -4 | 0 | -1 | 3543 | -2
N#Cc1ccc(Cl)cc1NC(=O)CN1C(=O)C(=O)N(CCC2=CCCCC2)C1=O | 10 | 0 | -12 | 3964 | 0
CCOc1ccc(-n2c(C)nnc2SCC(=O)N(CC)CC)cc1 | -1 | 1 | -1 | 19915* | -3
C[C@H](CO)N1C[C@H](C)[C@H](CN(C)S(=O)(=O)c2ccc(C#N)cc2)OCc2cnnn2CCCC1=O | -1 | 0 | 6 | 3783 | 9
C(=N\n1cnnc1)/c1ccc(-c2ccccc2)cc1 | 0 | -1 | -8 | 3094 | -8
O=C(/C=C/c1ccco1)NC(=S)Nc1ccccc1N1CCOCC1 | 0 | 0 | 1 | 23214* | 7

Screening data: PubChem, several laboratories
